Screens from PubChem BioAssay.
Most compounds without a hit are left out; they make up all but 17% or so of the library.
HepG2 viability: kills HepG2 cells in TGF-b inhibitor counter-screen. hit rate 0.76% among 410,000. Potency, µM (top dose mostly 46.1 µM), for inactives: top-dose activity change, negative = cytotoxicity, usual class: cytotoxic. AID 588856. HepG2 CAGA-GFP viability, ATP luminescence, 18 h
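HepG2 CAGA-GFP cells (1000/well, DMEM with 1% FBS) received compound, then TGF-beta at 500 pg/mL final, and were incubated 18 hours at 37 degrees C. Viability was read by CellTiter-Glo luminescence. Media-only wells were set as complete cell-killing and DMSO as no toxicity.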
HT1080 IDH1KD tx: kills HT-1080 cells with IDH1 knockdown; AID 686971; Potency, µM (highest dose often 46.1 µM), for the others: at the top dose activity, negative = toxicity, most hits filed as cytotoxic; hit rate 2% among 360,000; HT-1080 IDH1 knockdown viability, ATP luminescence, 48 h;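 note: 0% = DMSO wells and -100% = cell-free medium wells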
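Assay cells: HT-1080 with IDH1 knockdown, 750 per well, RPMI/5% FBS. Exposure: 48 h at 37 °C following 2 h pre-incubation. Read: CellTiter-Glo luminescence; fitted concentration-response, curve class assigned.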
HT1080NT lethal: kills 2HG-producing HT-1080-NT fibrosarcoma cells; HT-1080-NT fibrosarcoma viability, CellTiter-Glo ATP luminescence, 48 h; Potency, µM (doses to about 46.1 µM), inactives show at the highest dose activity, negative = less viability, hits mostly cytotoxic; hit rate 1.6% among 360,000;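 note: NT is the 2HG producing partner of a matched IDH1 knockdown line; 0% = DMSO-treated cells and -100% = media-only wells without cells; nearly all actives have a fitted effect of over 55% in size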
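Toxicity toward the 2HG-producing NT line was scored as %Activity, normalised to DMSO and no-cell wells, from CellTiter-Glo luminescence after 48 hours' treatment.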
TDP1 cell CPT: growth inhibition of DT40 Tdp1-/-;hTDP1 cells with camptothecin (screen for TDP1 inhibitors); chicken DT40 Tdp1-/-;hTDP1 cells + 20 nM CPT, ATP luminescence, 48 h; Potency, µM (top dose mostly 46.2 µM), without a hit: at the highest dose activity change, negative = growth inhibition, usual class: inhibitors; hit rate 12% among 420,000; note: % is set by controls: 0 for no effect and ±100 for the full control effect; nearly all actives have a fitted effect of over 55% in size
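Cell growth measured by CellTiter-Glo luminescence after a minimum 48 h, 37 C compound exposure with 20 nM CPT in Tdp1-knockout DT40 cells stably expressing hTDP1, seeded 400/well; qHTS titration format.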
TGFb inhibitor: inhibitors of TGF-b signaling. HepG2 CAGA-GFP TGF-b/SMAD3 reporter, GFP fluorescence, 18 h; TGF-beta stimulated, 500 pg/mL final. Potency, µM (highest dose often 46.1 µM), for the others: at the top dose activity, negative = inhibition, hits mostly inhibitors. hit rate 1.2% among 410,000. AID 588855; note: % is set by controls: 0 for no effect and ±100 for the full control effect; nearly all actives have a fitted effect of over 65% in size
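Smad-responsive CAGA-GFP expression was quantified in HEPG2 cells exposed to compounds and 500 pg/mL final TGF-beta for 18 h at 37 degrees C; unstimulated wells defined full inhibition.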
DT40 TDP1 no CPT: qHTS for Inhibitors of human tyrosyl-DNA phosphodiesterase 1 (TDP1): qHTS in cells in absence of CPT; DT40 Tdp1-/- hTDP1 cells, no CPT, ATP luminescence, 48 h; Potency, µM (highest dose often 46.2 µM), inactives show at the highest dose activity change, negative = growth inhibition, actives largely listed as inhibitors; hit rate 15% among 420,000; note: % is set by controls: 0 for no effect and ±100 for the full control effect; nearly all actives have a fitted effect of over 55% in size
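Camptothecin absent (DMSO only). Human TDP1-complemented DT40 knockout cells, 400 cells/well, 37 °C for minimum 48 hr; ATP measured via CellTiter-Glo, 30 min dark incubation, luminescence.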
* marks the source's active call; other numbers are inactive results; i = inactive; u = inconclusive; x = not tested or not shown. Calls come from the whole dose curve; as a rule, active = well fitted curve in the direction sought with a large enough effect; inconclusive = small, poorly fitted or top-dose-only effect, or another doubt; inactive = no such curve, though single readings can be large; an effect the other way counts as inactive or inconclusive. Potency is the fitted concentration of half-maximal effect.

SMILES | HepG2 viability | HT1080 IDH1KD tx | HT1080NT lethal | TDP1 cell CPT | TGFb inhibitor | DT40 TDP1 no CPT
N#CCc1c(C#N)c(N)nc(N2CCN(Cc3ccc4c(c3)OCO4)CC2)c1C#N | -3% | -18% | -3% | u | 8% | 12µM*
Cc1ccc(C(=O)N2N=C(c3ccccc3O)CC2c2ccccc2)cc1 (configuration not stated) | -29% | 12% | 10% | u | 4% | 21µM*
COc1ccc(NC(=O)C2(C)Cc3c(-c4ccc(N(C)C)cc4)ccnc3O2)cn1 (configuration not stated) | 7% | u | u | 23µM* | 5% | 9.2µM*
COc1ccc(C2OC(=O)CC2C(=O)NC2CCCCCC2)cc1OC (configuration not stated) | -1% | u | 2% | 6% | -5% | -9%
O=C(c1ccc(S(=O)(=O)N2CCCCCC2)cc1)N1CCC(CN2C(=O)c3cccc4cccc(c34)C2=O)CC1 | -2% | -13% | -3% | u | -3% | 21µM*
O=C(CSc1oc(-c2ccccc2)nc1S(=O)(=O)c1ccc(Cl)cc1)NC1CCCCC1 | -1% | x | x | -3% | 0% | -14%
COc1ccc(C)c2sc(N(Cc3cccnc3)C(=O)C3CCCCC3)nc12 | -23% | x | x | 18µM* | -9% | 15µM*
O=C(O)COc1ccc(S(=O)(=O)N2CCCC2)cc1 | -3% | 0% | 1% | -17% | -9% | 26%
COc1ccc(C)cc1NC(=O)C1CCN(S(C)(=O)=O)CC1 | -24% | 1% | 1% | 6% | 16% | 5%
CCCCc1cc(=O)oc2cc(OCC(=O)N3CCC(C(=O)O)(c4ccccc4)CC3)ccc12 | -5% | 3% | -6% | -7% | u | u
NC(=O)c1sc2nnc(-c3ccccc3)c(-c3ccccc3)c2c1N | -2% | -6% | 2% | u | -21% | 15µM*
COc1ccc(OCC(O)CN(CC(O)COc2ccc(OC)cc2)c2cccc(O)c2)cc1 (configuration not stated) | 10µM* | u | u | u | -28% | -47%
COc1ccc(NC(=O)CN(C)C(=O)c2cc(-c3cccs3)nn2-c2ccccc2)cc1 | -7% | -12% | -9% | u | 0% | 15µM*
CCOC(=O)c1sc(NC(=O)c2nc3nc(C)cc(C(F)F)n3n2)c(C(=O)OC(C)C)c1C | 6% | x | x | 0% | 6% | -1%
Cc1ccc(C)c(S(=O)(=O)Nc2ccc(O)c3ccccc23)c1 | -100% | -7% | -12% | 13µM* | u | 15µM*
CCOc1cccc(NC(=O)C2CC(=O)N(C)C(=Nc3ccccc3)S2)c1 (configuration not stated) | -19% | u | u | -27% | u | u
CC(C)c1ccc(NC(=O)CCS(=O)(=O)c2ccc3c(c2)CC(=O)N3C)cc1 | -18% | x | x | u | u | -15%
COc1ccc(CN2CCOc3ccc(CN4CCC(O)(c5cccnc5)CC4)cc3C2)c(C)c1C | x | x | x | u | x | 16µM*
CCCNC(=O)COCc1cc(-c2ccc(F)cc2)on1 | -24% | x | x | -20% | 17% | u
CCc1nnc2n1N=C(c1ccc(Br)cc1)CS2 | -4% | 6% | 3% | -4% | -1% | -12%
COc1cccc(OC)c1C(=O)N1CCN(Cc2c[nH]c3ccccc23)CC1 | -21% | -2% | -2% | -28% | 13% | -28%
Cc1ccc(/C=N/NC(=O)CSc2nc3ccccc3c(=O)n2-c2ccccc2)s1 | -21% | 14% | -2% | 12% | -5% | -25%
CNC(=O)/C(C#N)=C/c1c(N(Cc2ccccc2)Cc2ccccc2)nc2ccccn2c1=O | 6% | 0% | 4% | 16µM* | u | 16µM*
